Structures are written as SMILES. This is part of a sample that, as a whole, favours compounds with a hit. Of some 79,000 tested, about 15% had one in any assay. Unmarked numbers belong to inactive results. Calls of active or inactive are those of the source. Rule as the data show it: active = growth inhibition above about 70%; inactive = the rest.

The results in this text go back to PubChem BioAssay (NCI).

A short description of assay [1]: NCI Yeast Anticancer Drug Screen. Data for the rad50 strain (AID 155).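 Also: 0% = growth of vehicle-only cultures of the same strain.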 Particulars: S. cerevisiae rad50 strain growth inhibition, active compounds read high. Summed up: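 Relative growth inhibition (compound vs vehicle) was measured in yeast with a defined repair-gene alteration.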
The nature of assay [2]: NCI Yeast Anticancer Drug Screen. Data for the mec2-1 strain (AID 157). Particulars: S. cerevisiae mec2-1 strain, active compounds read high. In a few lines: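 Compounds were applied to mec2-1 yeast cells. Their growth was then compared with that of vehicle-treated cultures to give growth inhibition.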
The nature of assay [3]: NCI Yeast Anticancer Drug Screen. Data for the sgs1 mgt1 strain (AID 161).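 Also: 0% = growth of cultures given vehicle only.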 Particulars: S. cerevisiae sgs1 mgt1 strain, active compounds read high. In a few lines:
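This yeast growth screen uses a strain with defined DNA-repair lesions; compound-treated growth is compared with vehicle-treated growth.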

Assay [4] in a line: NCI Yeast Anticancer Drug Screen. Data for the cln2 rad14 strain (AID 165).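 Also: 0% = growth equal to vehicle treated cultures.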 Particulars: S. cerevisiae cln2 rad14 strain, active compounds read high. In a few lines: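 Strain: cln2 rad14 yeast, altered in cell cycle control and DNA damage repair. Read-out: growth inhibition vs vehicle.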
Assay [5] is described as follows: NCI Yeast Anticancer Drug Screen. Data for the bub3 strain (AID 167). Particulars: S. cerevisiae bub3 mutant strain, active compounds read high. Summed up:
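Screening used yeast with an engineered genetic alteration affecting cell cycle control. Compound-exposed cultures were compared with vehicle cultures, and reduced growth was taken as inhibition.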

The nature of assay [6]: NCI Yeast Anticancer Drug Screen. Data for the mlh1 rad18 strain (AID 175). Particulars: S. cerevisiae mlh1 rad18 strain growth inhibition, active compounds read high. Summed up: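 A repair-deficient yeast strain is exposed to test compound, and growth is scored relative to vehicle-treated controls.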
Setting [7] is: at 5.0 µM (retest, dose inferred, filed as 0.5).
[8] abbreviates: at 50.0 µM (retest, dose inferred, filed as 5.0).

`[O-][n+]1c2ccccc2nc2cc(Cl)ccc21`: the growth inhibition in assay [1] (setting [7]) is -114%; in assay [1] (setting [8]), 11%; in assay [1] (at 50.0 µM), 92.2% (active); in assay [2] (setting [7]) it was -35%; in assay [2] (setting [8]), -32%; in assay [2] (at 50.0 µM), 21.6%. Further, the growth inhibition in assay [3] (setting [7]) is -53%; in assay [3] (setting [8]), 6%; in assay [3] (at 50.0 µM), 68.5%; in assay [4] (setting [7]), -64%; in assay [4] (setting [8]) it was -46%; in assay [4] (at 50.0 µM), 25.6%. Also, the growth inhibition was -47% in assay [5] (setting [7]); -1% in assay [5] (setting [8]); 48.1% in assay [5] (at 50.0 µM); -105% in assay [6] (setting [7]); -17% in assay [6] (setting [8]); 84.8% (active) in assay [6] (at 50.0 µM).
For the compound `CCOC(=O)C(=O)CC1=Nc2ccccc2SC(c2cccc(C)c2)C1` (configuration not stated), the growth inhibition in assay [1] (setting [7]) is 2%; in assay [1] (setting [8]), 81% (active); in assay [1] (at 50.0 µM), 91.9% (active); in assay [2] (setting [7]) it was -1%; in assay [2] (setting [8]) it was 98% (active); in assay [2] (at 50.0 µM) it was 92.9% (active). The growth inhibition in assay [3] (setting [7]) was 7%; in assay [3] (setting [8]), 98% (active); in assay [3] (at 50.0 µM), 99.2% (active); in assay [4] (setting [7]) it was -2%; in assay [4] (setting [8]), 86% (active); in assay [4] (at 50.0 µM), 50%. Also, the growth inhibition was 12% in assay [5] (setting [7]); 98% (active) in assay [5] (setting [8]); 99.1% (active) in assay [5] (at 50.0 µM); 2% in assay [6] (setting [7]); 97% (active) in assay [6] (setting [8]); 97.5% (active) in assay [6] (at 50.0 µM).
As for `c1ccc([P+](c2ccccc2)(c2ccccc2)C2CCCC2)cc1`, the growth inhibition in assay [1] (setting [7]) is -18%; in assay [1] (setting [8]), 7%; in assay [1] (at 50.0 µM) it was 96.8% (active); in assay [2] (setting [7]) it was -13%; in assay [2] (setting [8]), 15%; in assay [2] (at 50.0 µM), 97.5% (active). Further, the growth inhibition is -13% in assay [3] (setting [7]); 40% in assay [3] (setting [8]); 97.6% (active) in assay [3] (at 50.0 µM); -3% in assay [4] (setting [7]); -1% in assay [4] (setting [8]); 98.3% (active) in assay [4] (at 50.0 µM). Besides, the growth inhibition is 0% in assay [5] (setting [7]); -1% in assay [5] (setting [8]); 95.5% (active) in assay [5] (at 50.0 µM); 11% in assay [6] (setting [7]); 32% in assay [6] (setting [8]); 98.5% (active) in assay [6] (at 50.0 µM).
For the compound `Cc1ccc(O)cc1CCCCO`, the growth inhibition is 2% in assay [1] (setting [7]); -4% in assay [1] (setting [8]); -7.45% in assay [1] (at 50.0 µM); 0% in assay [2] (setting [7]); -1% in assay [2] (setting [8]); -2.1% in assay [2] (at 50.0 µM). The growth inhibition in assay [3] (setting [7]) was -1%; in assay [3] (setting [8]), -2%; in assay [3] (at 50.0 µM) it was -3.55%; in assay [4] (setting [7]), -2%; in assay [4] (setting [8]) it was 7%; in assay [4] (at 50.0 µM), 74.6% (active). In addition, the growth inhibition in assay [5] (setting [7]) is -11%; in assay [5] (setting [8]) it was 0%; in assay [5] (at 50.0 µM), -5.95%; in assay [6] (setting [7]) it was 0%; in assay [6] (setting [8]), -2%; in assay [6] (at 50.0 µM) it was -3.45%.
For the compound `COc1ccc(/C(Cl)=C(/c2ccc(O)cc2)c2ccc(OCCN(C)C)cc2)cc1`, the growth inhibition in assay [1] (setting [7]) was 40%; in assay [1] (setting [8]), 40%; in assay [1] (at 50.0 µM), 91.8% (active); in assay [2] (setting [7]), 32%; in assay [2] (setting [8]), 32%; in assay [2] (at 50.0 µM) it was 87.7% (active). In addition, the growth inhibition was 42% in assay [3] (setting [7]); 42% in assay [3] (setting [8]); 92.3% (active) in assay [3] (at 50.0 µM); 34% in assay [4] (setting [7]); 34% in assay [4] (setting [8]); 89.3% (active) in assay [4] (at 50.0 µM). For the same compound, the growth inhibition is 26% in assay [5] (setting [7]); 26% in assay [5] (setting [8]); 88.6% (active) in assay [5] (at 50.0 µM); 27% in assay [6] (setting [7]); 27% in assay [6] (setting [8]); 88.8% (active) in assay [6] (at 50.0 µM).
On to `OC(CN1CCCCC1)c1ccc2c(ccc3ccccc32)c1` (configuration not stated), for which the growth inhibition was 21% in assay [1] (setting [7]); 54% in assay [1] (setting [8]); 83% (active) in assay [1] (at 50.0 µM); 6% in assay [2] (setting [7]); 46% in assay [2] (setting [8]); 50% in assay [2] (at 50.0 µM). Further, the growth inhibition in assay [3] (setting [7]) was 35%; in assay [3] (setting [8]) it was 75% (active); in assay [3] (at 50.0 µM), 88.2% (active); in assay [4] (setting [7]) it was 19%; in assay [4] (setting [8]), 50%; in assay [4] (at 50.0 µM), 75% (active). Besides, the growth inhibition was 25% in assay [5] (setting [7]); 69% in assay [5] (setting [8]); 91.8% (active) in assay [5] (at 50.0 µM); 22% in assay [6] (setting [7]); 61% in assay [6] (setting [8]); 87.5% (active) in assay [6] (at 50.0 µM).
With `CCOC(=O)Cc1[nH]c(C(=O)c2ccccc2)cc1C(=O)c1ccccc1`, the growth inhibition in assay [1] (setting [7]) is 20%; in assay [1] (setting [8]) it was 87% (active); in assay [1] (at 50.0 µM), -44.6%; in assay [2] (setting [7]) it was 11%; in assay [2] (setting [8]), 81% (active); in assay [2] (at 50.0 µM), -9.35%. Also, the growth inhibition in assay [3] (setting [7]) was -1%; in assay [3] (setting [8]), 88% (active); in assay [3] (at 50.0 µM) it was -36.1%; in assay [4] (setting [7]), 7%; in assay [4] (setting [8]), 97% (active); in assay [4] (at 50.0 µM), 5%. The growth inhibition in assay [5] (setting [7]) is -2%; in assay [5] (setting [8]), 97% (active); in assay [5] (at 50.0 µM), -24.4%; in assay [6] (setting [7]) it was 17%; in assay [6] (setting [8]), 89% (active); in assay [6] (at 50.0 µM) it was -42.9%.
For the compound `COc1cccc(C=Nc2ccc(I)cc2)c1O.COc1cccc(C=Nc2ccc(I)cc2)c1O.[Co]`, the growth inhibition in assay [1] (setting [7]) was 15%; in assay [1] (setting [8]) it was 56%; in assay [1] (at 50.0 µM), 29.4%; in assay [2] (setting [7]) it was 11%; in assay [2] (setting [8]), 25%; in assay [2] (at 50.0 µM), 11.7%. Also, the growth inhibition in assay [3] (setting [7]) was 12%; in assay [3] (setting [8]), 31%; in assay [3] (at 50.0 µM) it was 30.2%; in assay [4] (setting [7]), 10%; in assay [4] (setting [8]), 19%; in assay [4] (at 50.0 µM), 21%. The growth inhibition is 10% in assay [5] (setting [7]); 9% in assay [5] (setting [8]); 52.1% in assay [5] (at 50.0 µM); 13% in assay [6] (setting [7]); 37% in assay [6] (setting [8]); 19.2% in assay [6] (at 50.0 µM).
Turning to `COc1cc2c(c(C3C(=O)N(C)c4ccc(Br)cc43)c1OC)OCO2` (configuration not stated), the growth inhibition is 3% in assay [1] (setting [7]); 3% in assay [1] (setting [8]); 4.3% in assay [1] (at 50.0 µM); 2% in assay [2] (setting [7]); 4% in assay [2] (setting [8]); 12.7% in assay [2] (at 50.0 µM). The growth inhibition in assay [3] (setting [7]) is -1%; in assay [3] (setting [8]) it was 10%; in assay [3] (at 50.0 µM), 11.3%; in assay [4] (setting [7]), 5%; in assay [4] (setting [8]), 12%; in assay [4] (at 50.0 µM) it was -3.8%. For the same compound, the growth inhibition was 4% in assay [5] (setting [7]); -1% in assay [5] (setting [8]); -1.85% in assay [5] (at 50.0 µM); 4% in assay [6] (setting [7]); 10% in assay [6] (setting [8]); 8.55% in assay [6] (at 50.0 µM).
